An excerpt weighted towards active compounds, which were near 2.8% of everything screened.
Platelet DG rel – inhibitors of platelet dense granule secretion, primary screen, cell-based, MLPCN, human platelets. human platelet-rich plasma, SFLLRN dense granule ATP release, luminescence. inhibition, %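 (compounds screened at 7.5 µM in platelet-rich plasma)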. 0.22% of 300,000 active;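 active = mean replicate score, as percent of positive control, at or above 50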
SENP8 block-1 – human SENP8 protease inhibitors, primary screen, biochemical, fluorescence, Nedd8 protein substrate, uHTS; recombinant SENP8; inhibition, % at 20 µM; 0.64% of 360,000 active; in the data active = inhibition mostly above about 40%, no sharp cut-off; inactive = mostly below about 27%
SENP8 block-2 – SENP8 protease inhibitors, primary screen, biochemical, luminescence; purified SENP8, Z-RLRGG-aminoluciferin cleavage; 1.2% of 330,000 active; inhibition, % at 10 µM; AID 2540, 2010; Sentrin-specific protease 8 (Homo sapiens), Q96LD8; in the data active = inhibition above about 50%
HSP90 inh – HSP90 inhibitors, primary screen, cell lysate, luminescence. Heat shock protein HSP 90 (rabbit reticulocyte lysate; luciferase refolding). Rabbit reticulocyte lysate, luciferase refolding luminescence, 3 h. inhibition, % at 5.6 µM. 0.91% of 290,000 active. AID 1789, 2009;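 active = inhibition above the screen-wide mean plus 3 SD, computed separately per campaign, cut at about 16% in these data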;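 note: 0% = DMSO wells and 100% = 60 µM geldanamycin wells; inhibitors lower the luminescence because luciferase stays unfolded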
SENP6 block – SENP6 protease inhibitors, primary screen, biochemical, luminescence, uHTS | Recombinant SENP6 catalytic domain, aminoluciferin luminescence | Sentrin-specific protease 6 (Homo sapiens), Q9GZR1 | inhibition, % at 10 µM | 1.8% of 330,000 active;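 active = inhibition above about 50% at the single tested dose, limit read from the data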;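 note: plate controls were DMSO wells with enzyme for no effect and DMSO wells lacking enzyme for full effect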
SENP7 inh – SENP7 protease inhibitors, primary screen, biochemical, luminescence, uHTS; inhibition, % at 5 µM; AID 434973, 2010; 1.5% of 330,000 active; recombinant SENP7, Z-RLRGG-aminoluciferin luminescence, 40 min;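 active = inhibition above about 50% at the single test dose, limit read from the data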;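 note: plate controls were DMSO with enzyme for no effect and no enzyme buffer wells for full effect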
HSP90 inh confirm – HSP90 inhibitors, confirmation, cell lysate, luminescence | rabbit reticulocyte lysate, luciferase refolding luminescence, 3 h | shares compounds with HSP90 inh | inhibition, % at 5.9 µM | 64% of 2,300 active; in the data active = inhibition above about 18%;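 note: 0% = vehicle wells and 100% = reference inhibitor wells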
luciferase ctr – firefly luciferase inhibitors, HSP90 counter-screen, confirmation, artefact control for HSP90 inhibitor project, biochemical, luminescence, triplicate; 48% of 2,300 active; shares compounds with HSP90 inh; purified native firefly luciferase; inhibition, % at 5.9 µM;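 active = inhibition above the mean inhibition of all tested sample wells plus 3 SD, cut at about 10% in these data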;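 note: 0% = DMSO with luciferase and 100% = wells lacking luciferase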
Target sequence (P08659 whole entry, looked up): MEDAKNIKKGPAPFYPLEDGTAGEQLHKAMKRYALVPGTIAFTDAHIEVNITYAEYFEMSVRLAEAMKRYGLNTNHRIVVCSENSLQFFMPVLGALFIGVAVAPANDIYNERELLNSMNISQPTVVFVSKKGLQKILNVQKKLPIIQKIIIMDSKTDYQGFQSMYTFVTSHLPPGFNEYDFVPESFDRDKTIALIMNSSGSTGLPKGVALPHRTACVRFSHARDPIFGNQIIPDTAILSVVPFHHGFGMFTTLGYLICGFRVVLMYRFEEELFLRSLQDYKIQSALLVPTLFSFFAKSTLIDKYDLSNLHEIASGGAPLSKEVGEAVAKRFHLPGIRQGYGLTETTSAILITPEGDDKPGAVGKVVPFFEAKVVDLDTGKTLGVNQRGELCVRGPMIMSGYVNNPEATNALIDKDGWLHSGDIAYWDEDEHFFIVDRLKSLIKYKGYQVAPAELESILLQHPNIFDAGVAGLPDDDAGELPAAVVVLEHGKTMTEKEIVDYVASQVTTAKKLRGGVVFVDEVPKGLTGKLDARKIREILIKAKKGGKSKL
An asterisk follows results filed as active; . = not tested or not shown.

SMILES	Platelet DG rel	SENP8 block-1	SENP8 block-2	HSP90 inh	SENP6 block	SENP7 inh	HSP90 inh confirm	luciferase ctr
C[C@@H]1CN([C@@H](C)CO)C(=O)c2cc(C#CCN(C)C)cnc2O[C@H]1CN(C)Cc1ccc2c(c1)OCO2	.	7	.	.	.	.	.	.
C=CCc1ccc(OCCCCOc2ccc(C(=O)O)cc2)c(OC)c1	13	10	-8	-1	-5	-9	.	.
C[n+]1ccccc1/C=C1\Sc2ccccc2N1CCO	-7	18	15	18*	-8	-2	0	-2
COc1ccccc1/C=N\N=C(\N)c1ccccn1	-3	26	-4	25*	-18	18	9	-12
C/C(=N\Nc1ccccn1)c1ccc(OC(F)F)cc1	-3	10	-12	-3	-5	-7	.	.
CC1=C(SCc2ccccc2)C(=O)c2ccccc2C1=O	.	40	.	.	.	.	.	.
COc1ccc(OCc2cccc(C(=O)Nc3cc(C)on3)c2)cc1	7	14	16	40*	18	-2	65*	58*
O=C(Nc1ccc(Br)cc1)c1ccc2ncsc2c1	2	-68	2	43*	-4	-1	45*	28*
CCCOc1cccn2c(N(C)C(=O)c3ccccc3F)c(CC)nc12	.	12	.	.	.	.	.	.
CSc1cccc(NC(=O)c2cc(S(=O)(=O)N3CCc4ccccc43)cn2C)c1	-1	6	-1	8	-2	2	.	.
Cc1[nH]c2ccccc2c1C(=O)C(=O)N1CCN(c2cccc(Cl)c2)CC1	7	6	4	1	-1	7	.	.
C/C(=N\Nc1ccc(C(=O)O)cc1)c1ccc2c(c1)Nc1ccccc1S2	3	-393	3	24*	14	1	28*	-29
CCOc1ccccc1NC(=O)CCNC(=O)C1CCN(S(=O)(=O)c2ccccc2)CC1	.	13	.	.	.	.	.	.
CCN1CCN(Cc2ccc(NC(=O)c3ccc(C)c(NC(=O)c4cccc(-c5cn[nH]c(=O)c5)c4)c3)cc2C(F)(F)F)CC1	4	-26	0	20*	-21	2	19*	-8
NNC(=S)NC1CC2CC1C1C=CCC21 (stereo unspecified)	-2	6	0	25*	-4	-2	-4	-10
c1ccc(-c2ccc(-c3ccccn3)nn2)nc1	21	.	71*	28*	83*	89*	54*	36*
Cc1ccccc1C(=O)N1CCC(C(=O)NC2CCCCCC2)CC1	1	2	-4	20*	5	5	-2	-9
COc1ccc(C(=O)NCc2nnc(SCC(=O)Nc3nnc(C)s3)o2)cc1	21	6	-2	-1	-2	-2	.	.
COC(=O)CC1=C(C)C(=O)CC2C(C)(C)CCCC12C (stereo unspecified)	-5	3	-6	19*	-12	-2	1	-7
C#CCOCCOCCOCCNc1nc(N2CCN(C(=O)[C@H](CCCCN)n3cc([C@@H](N)C(C)CC)nn3)CC2)nc(N2CCN(C(=O)[C@H](Cc3cc4ccccc4[nH]3)n3cc([C@@H](N)CC(C)C)nn3)CC2)n1 (stereo partly specified)	-5	-30	-1	21*	4	-15	2	-8
CCNc1ccc(C(=O)O)cc1N	1	-96	3	55*	7	-6	2	-6
CCOC(=O)c1[nH]cc(-c2ccccc2)c1N1CCOCC1	.	21	-1	18*	-16	4	0	-2
CCN(c1ccccc1)S(=O)(=O)c1cccc(C(=O)NCC2(N(C)C)CCCCC2)c1	.	14	4	.	7	0	.	.
COc1ccc(OCc2cccc(C(=O)Nn3cc([N+](=O)[O-])cn3)c2)cc1	1	24	-2	18*	-6	9	62*	28*
Cc1[nH]n(-c2cccc3ccccc23)c(=O)c1/C=N/NC(=O)c1cccc([N+](=O)[O-])c1	7	8	3	0	15	11	.	.
SMILES	Platelet DG rel	SENP8 block-1	SENP8 block-2	HSP90 inh	SENP6 block	SENP7 inh	HSP90 inh confirm	luciferase ctr
O=C(O)c1cccc(-n2cccc2/C=C/[N+](=O)[O-])c1	-5	-36	2	1	-5	-11	.	.
O=C(N/N=C/c1cccc([N+](=O)[O-])c1O)C(O)(c1ccccc1)c1ccccc1	-9	19	-8	-3	4	-7	.	.
COc1cc(O)c(C=Nc2ccccc2NS(=O)(=O)c2ccc(C)cc2)c(OC)c1	.	12	.	.	.	.	.	.
CCOc1ccc(C(=O)OCC(=O)N2CCCC2)cc1	-7	2	-7	10	-6	2	.	.
O=C(O)c1ccc(-c2ccccc2Cl)o1	0	32	-6	28*	-4	4	30*	-20
CC(=O)c1ccc(S(=O)(=O)N2CCN(C(C)=O)CC2)cc1	24	12	7	2	5	3	.	.
O=C(Nc1cccnc1)c1ccc(Br)s1	1	12	-14	-2	11	3	.	.
Clc1ccc(Sc2cnc3ccccc3n2)cc1	-3	-4	-22	1	-5	-7	.	.
COc1cc(/C=N/Nc2ccc(Cl)c(C(=O)O)c2)ccc1OC(=O)c1ccccc1F	-3	-13	38	54*	50	-11	80*	-28
COc1ccc(/C=N/NS(=O)(=O)c2ccc(C)cc2)cc1OC(=O)c1ccccc1	.	10	9	0	2	3	.	.
Cc1nn(-c2ccccc2)c(C)c1/C=N/NC(=O)c1ccc(F)cc1	-4	-10	-4	.	-19	-12	.	.
Cc1cccc(C)c1NC(=O)/C(C#N)=C/c1ccc(-c2ccc(C(=O)O)cc2)o1	0	-54	6	34*	29	-8	36*	-9

Compound activity as filed in PubChem BioAssay.
